Screening data as filed in PubChem.
ATXN2 expr inh = ATXN2 expression inhibition. Potency, µM (titrated, usually from 57 µM), usual class: inhibitors. hit rate 0.72% among 360,000. HEK-293 ATXN2-luciferase reporter, luminescence, 24 h; further: nearly all actives have a fitted effect of over 55% in size
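qHTS (up to 57 uM final) was run with 24 h compound exposure of reporter cells at 37 °C. Each well was multiplexed: SteadyGlo luminescence measured ATXN2-luciferase expression after a fluorogenic Gly-Phe-AFC viability readout (25 uM final).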
Nrf2 inh = Nrf2 pathway inhibition; A549 ARE-Fluc reporter, luciferase luminescence, 18-24 h; Potency, µM (highest dose often 46 µM), most hits filed as inhibitors; hit rate 2.1% among 360,000; further: nearly all actives have a fitted effect of over 60% in size
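Reporter: ARE-Fluc in A549. Exposure: 18-24 h, 37 °C, 5% CO2, 5% FBS OPTI-MEM. Readouts: fluorescent cytotoxicity (CellTiter-Fluor), then luminescent Nrf2 signal after BugLite.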
A549 tox = kills or reduces viability of A549 cells in Nrf2 counter-screen; A549 ARE-Fluc cells, CellTiter-Fluor viability, 18-24 h; hit rate 0.16% among 390,000; Potency, µM (doses to about 46 µM), actives largely listed as inhibitors
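Cytotoxicity counterscreen: CellTiter-Fluor fluorescence was measured in A549 ARE_Fluc cells after 18-24 h of compound exposure in a concentration series. The subsequent BugLite luminescent read reports ARE-luciferase activity.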
Nrf2 activator = activators of Nrf2 (ARE) signaling | AID 624171 | hit rate 0.31% among 410,000 | Potency, µM (doses to about 46.1 µM), actives largely listed as activators | AREc32 ARE-luciferase reporter (MCF7-derived line), luminescence, 24 h; further: nearly all actives have a fitted effect of over 65% in size
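AREc32 cells carrying an ARE-driven firefly luciferase reporter were seeded at 1000 cells/well in OPTI-MEM with 5% FBS, then exposed to compound for 24 hr at 37 deg C. Luminescence was read with Steady-Glo after 30 min at RT.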
ATXN viability = cell viability loss in ATXN counter-screen | S2 cells (HEK-293 line with an ATXN2-luciferase reporter) viability, CellTiter-Fluor protease fluorescence, 24 h | Potency, µM (highest dose often 56.7 µM), usual class: cytotoxic | hit rate 0.49% among 400,000 | AID 651635; further: nearly all actives have a fitted effect of over 40% in size
A number is an active result; – = inactive; ? = inconclusive; · = no result given; [ ] = remark or other dose. Most compounds without a hit are left out; they make up all but 2.9% or so of the library. The call rests on the fitted dose curve; in most records, active means well fitted curve in the direction sought with a large enough effect; inconclusive means small, poorly fitted or top-dose-only effect, or another doubt; inactive means no such curve, though single readings can be large; an effect the other way counts as inactive or inconclusive.

SMILES	ATXN2 expr inh	Nrf2 inh	A549 tox	Nrf2 activator	ATXN viability
Oc1ccc(Cl)cc1N=Cc1sc2ccccc2c1Cl	–	?	–	?	–
CCn1c(Cc2c(C)[nH]c3ccccc23)nnc1SCC(=O)NCc1ccco1	–	–	–	–	–
COc1cc(/C=C2\SC(=S)N(NC(=O)c3ccncc3)C2=O)ccc1O	–	?	21µM	–	?
COc1ccc(C2=NN(C(=O)c3cccs3)C(c3ccccc3O)C2)cc1 (stereo not drawn)	·	23µM	?	–	?
Cc1cc(C)cc(NC(=O)CCc2nc3sc4c(c3c(=O)[nH]2)CCCC4)c1	8.91µM	?	?	–	?
CN1c2ccsc2/C(=N/Nc2ccc(F)cc2)CS1(=O)=O	–[11.3 µM]	?	–	13µM	–
CNC(=S)N(Cc1cccs1)Cc1cc2cc(OC)ccc2[nH]c1=O	–	–	–	–[9.22 µM]	–
Cc1ccccc1Cc1c(C)nc2c(C(=O)NCc3ccco3)cnn2c1C	–	?	–	–	–
C=C1C(=O)C2=CC1CCC(=O)C1(C)CCC(OC(C)=O)C(C)(C)C1CC2O (stereo not drawn)	?	14.6µM	?	?	·
CCOC(=O)c1c(CSC(=N)N)n(-c2ccc(C)cc2)c2cc(Br)c(OC(C)=O)cc12	?	?	–	–	25µM
CN1/C(=C\C(=O)C[n+]2ccc3ccccc3c2)C(C)(C)c2ccccc21	–	10µM	?	–	?
C=CCn1cccc(/C=C/C(=O)c2ccc(C(C)(C)C)cc2)c1=S	25µM	?	?	–	·
O=C(NCCSc1ccccc1)c1ccc(Br)cc1	–	?	?	–	–
NS(=O)(=O)c1ccc(CCNC(=O)CN2CCC(Cc3ccccc3)CC2)cc1	–	21µM	–	–	–
O=C(c1ccc2c(c1)N(Cc1ccc(F)cc1)CCS2)N1CCOCC1	–	?	–	–	–
CCC1OC(=O)C[C@@H](O)[C@H](C)[C@@H](O[C@@H]2O[C@H](C)C[C@H](N(C)C)[C@H]2O)[C@@H](CC=O)C[C@@H](C)C(=O)/C=C/[C@]2(C)OC2C1C (stereo partly drawn)	·	·	·	·	16µM
CC(=O)c1ccc(N2CCN(C(=O)Nc3ccc(Cl)cc3)CC2)cc1	–	16µM	–	–	–
COc1ccc(CCNC(=O)CCc2cc(OC)c(OC)c(OC)c2)cc1OC	–	–	–	–	?
CCCCCN(C(=O)CCC(=O)OCC(=O)c1ccc(C(C)CC)cc1)c1c(N)n(CCCC)c(=O)[nH]c1=O (stereo not drawn)	–	10µM	?	–	–
COc1ccc(/C=N/Nc2nc(C)cc(-c3ccccc3)n2)cc1OC	–	23µM	–	–	–
Cc1cccc(NC(=O)c2ccc(S(=O)(=O)N3CCC(C)CC3)cc2)n1	–	15µM	–	–	–
Cc1ccccc1Cc1c(C)nc2c(-c3ccccc3)c(C)[nH]n2c1=O	?	18µM	?	–	?
Cc1oc(-c2ccccc2F)nc1CSCC(=O)NC1CCCC1	–	18.4µM	–	–	–
O=[N+]([O-])c1ccc(N=Nc2ncc[nH]2)cc1	·	?	?	?	1.3µM
COC(=O)c1ccc(N2CCOCC2)c(NC(=O)Nc2cccc(OC)c2)c1	32µM	–	–	–	?
SMILES	ATXN2 expr inh	Nrf2 inh	A549 tox	Nrf2 activator	ATXN viability
O=C(/C=C/c1ccc(Cl)cc1Cl)Nc1ccc(CN2CCOCC2)cc1	?	7.3µM	–	–	–
O=C1CCCN1CC(O)CS(=O)(=O)Cc1ccccc1Cl (stereo not drawn)	–	–	–	–	–
OC[C@@H]1CN(CCN2CCOCC2)C[C@H](n2cnc3c(NC4CC4)ncnc32)O1	–	·	·	–[9.22 µM]	–
COc1cc(OC)cc(C(=O)N[C@H](C(=O)Nc2nc(-c3ccc(OC)c(OC)c3)cs2)C(C)C)c1	·	7.31µM	–	–	–
COc1cccc(CN(C)C(=O)c2ccc3c(=O)n4c(nc3c2)CCC4)c1OC	–	?	–	–	?
CCOCCCNC(=O)CN1C(=O)NC(Cc2c[nH]c3ccccc23)C1=O (stereo not drawn)	–	–	–	–	–
C#CCCC(=O)c1ccccc1/C=[N+](\[O-])c1ccccc1	–	–	–	–	–
CCN(Cc1ccccc1)C(=O)CN(c1ccc(OC)cc1)S(=O)(=O)c1c(C)nn(C)c1C	–	–	–	–	?
O=C(c1ccccc1)c1ccc2nc(-c3ccc(NC(=O)c4ccccc4F)cc3)[nH]c2c1	–	10µM	?	–	?
CN(C)S(=O)(=O)Nc1ccc(-c2cn3ccsc3n2)cc1	–	·	–	–	–
O=C(OCn1ncc(Cl)c(Cl)c1=O)c1ccc(C(F)(F)F)cc1	?	–	–	10µM	?
CCOc1ccccc1OCCCC(=O)Nc1ccc(Cl)c(S(=O)(=O)N2CCOCC2)c1	·	16µM	–	–	–
CCOc1ccccc1NC(=O)c1cc(Cl)ccc1NC(=O)c1ccco1	–	–	–	–	–
O=C(/C=C/c1ccccc1)CCN1CCOCC1	?	–	–	–	?
COc1cc(/C=N/NC(=O)c2nonc2N)cc(OC)c1OC	–	–	–	–	–
COc1ccc2c(c1)CC(N1CCN(C)CC1)c1cc(OC)ccc1S2 (stereo not drawn)	28µM	?	–	–	?
COC(=O)NNC(=O)COc1ccccc1C	–	–	–	–	–
Cc1ccc(C2CC(=O)Nc3cc4c(cc32)OCCO4)cc1Br (stereo not drawn)	–	18.4µM	–	–	–
COc1cccc(/C=N/Nc2nccnc2Cl)c1O	5.62µM	–	–	–	?
CN(c1cccc(NC(=O)c2ccc(N(C)S(=O)(=O)c3ccccc3)cc2)c1)S(C)(=O)=O	·	15µM	–	–	?
COCCNC(=O)c1ccc2c(=O)n(Cc3ccco3)c(SCC(=O)NC3CCCC3)nc2c1	–	–	–	–	?
CC/C(=N\Nc1ccc([N+](=O)[O-])cc1)c1ccccc1	–	20.6µM	?	–	–
COc1ccc(/C=C/C(=O)Nc2cc(=O)n(C)c(=O)n2C)cc1	–	–	–	–	–
COC(=O)N1C(=O)[C@@](c2ccccc2)(C2CCCCC2)N1C(=O)OC	?	?	–	–	20µM
Cc1cc(=O)oc2cc(OCC(=O)OCC(=O)N3CCC(C)CC3)ccc12	–	–	–	–	–
SMILES	ATXN2 expr inh	Nrf2 inh	A549 tox	Nrf2 activator	ATXN viability
COc1cccc(-c2cnc(C(O)c3cccc(OC)c3)[nH]2)c1 (stereo not drawn)	–	·	·	–	–
COc1ccc(C(=O)/C=C/c2ccc(N3CCCCC3)c([N+](=O)[O-])c2)c(OC)c1	?	?	–	12.6µM	?
Cc1cc(Nc2cccc(Cl)c2)nc2ccc(NC(=O)Cc3c(F)cccc3Cl)cc12	?	–	–	–	–
COc1cc(=O)n2c(c1C(=O)NC(C)c1ccco1)CCN(C(=O)c1ccc3c(c1)OCCO3)CC2 (stereo not drawn)	·	·	·	·	–
O=C(NCCc1ccc(Cl)cc1)c1ccc(CS(=O)(=O)Cc2ccc(F)cc2)o1	–	·	–	–	–
CCCS(=O)(=O)c1c(S(=O)(=O)CCC)c2c(C)cccn2c1C(=O)N/N=C/c1cc(O)cc(O)c1	7.9µM	?	–	–	–
Oc1[nH]c2c(Cl)cc(Cl)cc2c1N=NC(=S)NCC1CCCO1 (stereo not drawn)	21µM	?	–	–	?
